Screening results as filed in PubChem BioAssay.
HCV inhibitor: qHTS Assay for Inhibitors of Hepatitis C Virus (HCV); 340,000 tested, 3.4% active; Potency, µM (highest dose often 41.8 µM), without a hit: at the highest dose activity change, negative = inhibition, usual class: inhibitors; Huh7.5.1 HCVcc-Cre infection, luciferase reporter, 44 h; active means well fitted inhibition curve with a large enough effect; inconclusive means small, poorly fitted or top-dose-only effect, or another doubt; inactive means no such curve, though single readings can be large or run the other way; further: potency means the concentration at half of the fitted maximal effect
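1,000 cells/well; 4 h culture; + compound; + HCVcc-Cre (~0.5 moi); 44 h; luciferase substrate, RT 15 min; read 15 sec.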
LASV entry inh: qHTS for Inhibitors of binding or entry into cells for Lassa Virus | Lassa virus pseudotype entry inhibition, cell reporter | Potency, µM (doses to about 37.9 µM), without a hit: top-dose activity change, negative = inhibition, actives largely listed as inhibitors | 300,000 tested, 1.2% active; calls by dose curve; tested in HEK293 cells; further: potency means the concentration at half of the fitted maximal effect; nearly all actives have a fitted effect of over 50% in size
FMDV inh: High Throughput Screening for Foot and Mouth Disease Virus Antivirals; FMDV antiviral cell-based qHTS; Potency, µM (doses to about 57.9 µM), without a hit: at the highest dose activity change, negative = inhibition, hits mostly inhibitors; 410,000 tested, 1.2% active; AID 1159524, 2015; calls by dose curve; tested in HEK293T cells; further: read-out not given here; potency means the concentration at half of the fitted maximal effect; nearly all actives have a fitted effect of over 45% in size
MARV entry inh: qHTS for inhibitors of binding or entry into cells for Marburg Virus; 300,000 tested, 1.8% active; Potency, µM (titrated, usually from 37.8 µM), for inactives: at the top dose activity change, negative = inhibition, most hits filed as inhibitors; AID 540276, 2011; Marburg virus pseudotyped entry inhibition, cell reporter; calls by dose curve; tested in HEK293 cells; further: potency means the concentration at half of the fitted maximal effect
HCMV inh: qHTS Assay for inhibitors of the human cytomegalovirus (HCMV); activity change, negative = inhibition, % at 57.5 µM; 410,000 tested, 4.5% active; AID 1259415, 2018; HFF cells, HCMV-luciferase reporter, 72 h; hits give low values; in the data active means activity change below about -60%; inconclusive means no clear call, values can overlap the other calls; inactive means above about -39%
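Two compound doses tested in HFFs infected with HCMV-luciferase, MOI 1 PFU/cell, 72 h at 37C. Lysate luminescence read with OneGlo; data normalized against buffer-only and 10uM Salinomycin inhibitor controls.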
Active calls of the source: *; ? = inconclusive; . = no result shown; [ ] = remark or other dose. Shown are actives, neighbours in structure and some others; about 7.9% of the full set was active somewhere. On the % scale 0 is the no-effect control and ±100 the full control effect.

SMILES	HCV inhibitor	LASV entry inh	FMDV inh	MARV entry inh	HCMV inh
c1ccc(C(NCc2cccnc2)(c2ccccc2)c2ccccc2)cc1	.	8.2µM*	?	0%	.
C=CCc1cccc(/C=N/NC(=O)CCCNc2ccc(C)cc2)c1O	-11%	?	-3%	?	12
CCOc1cccc(-c2c(C(=O)N/N=C(\C)c3ccncc3)nnn2-c2nonc2N)c1	3%	11%[46.1 µM]	-12%	-19%[46.1 µM]	-30
CC(=O)N1CCN(c2ccc(NCc3ccc(-c4ccc(Br)cc4)o3)cc2)CC1	.	.	?	.	-80*
CCc1ccc(C2=NN(c3ccc(S(N)(=O)=O)cc3)C(c3ccc(F)cc3)C2)cc1 (stereo not drawn)	?	7.9µM*	-10%	?	-11
Cc1cc(C)cc(N2CC(c3nc(-c4ccccc4C)no3)CC2=O)c1 (stereo not drawn)	.	-3%[46.1 µM]	-13%	.	3
Cc1ccc(Cl)cc1N1CCN(C(=O)c2ccc3c(c2)CCN3S(C)(=O)=O)CC1	.	.	.	.	-66*
COC(=O)c1ccccc1NC(=O)C1CCN(C(=O)N2CC(C)Oc3ccccc32)CC1 (stereo not drawn)	.	1%[46.1 µM]	-23%	.	8
Cc1ccc2c(c1)c(=O)c(C(=O)c1ccncc1)cn2CC(=O)Nc1ccccc1Cl	.	10%[46.1 µM]	-9%	.	88
Cc1oc(-c2cccc(Cl)c2)nc1CN1CCC(C(=O)NCCCN2CCN(c3cccc(Cl)c3)CC2)CC1	.	?	?	?	-5
Cc1ccc(-c2nc(C(=O)NCCCN3CCOCC3)cc3c2[nH]c2ccccc23)cc1	11µM*	.	-26%	.	-36
Cc1ccc(C)n1C1C(=O)N(Cc2ccc(C(F)(F)F)cc2)c2ccc(Cl)cc21 (stereo not drawn)	.	.	.	.	-4
O=C(Nc1ccccc1F)c1ccc([N+](=O)[O-])s1	?	?	24%	?	?
CCN1CC2=C(OC(N)=C(C#N)C2c2ccccc2)/C(=C\c2ccccc2)C1 (stereo not drawn)	?	?	22µM*	?	-18
Cc1ccc(NC(=S)NNC(=O)c2c([N+](=O)[O-])c(C)nn2C)cc1	-1%	19%	-12%	?	45
CSc1nnc(-c2ccccc2)o1	19%	4%	61%	1%	-1
CCOC(=O)N1CCC(NC(=O)C2CCCN(Cc3nc(-c4cccc(Cl)c4)oc3C)C2)CC1 (stereo not drawn)	5.6µM*	.	14µM*	.	-67*
O=S(=O)(c1cccc(-c2csc(-c3cccnc3)n2)c1)N1CCCCC1	?	-26%	-26%	-14%	-69*
COc1cc(/C=C2\NC(=S)N(C)C2=O)ccc1OCc1cccc(F)c1	?	.	1%	.	27
Cc1cc(C)nc(N2CCC(C(=O)NCCc3ccccc3)CC2)n1	-21%	16%	2%	-11%	-15
O=C(COC(=O)COc1ccc(Cl)cc1Cl)NC1CCCC1	?	-1%[46.1 µM]	-3%	7%	-35
Cc1ccc(NC(=O)Cn2c(=O)n(CCC(=O)NCc3ccccc3Cl)c(=O)c3ccccc32)c(C)c1	.	3%[46.1 µM]	4%	-16%[46.1 µM]	-4
O=C(C=Cc1cccnc1)c1ccccc1	?	?	32µM*	13µM*	-25
COc1cccc(-c2noc(-c3ccc(Cl)nc3)n2)c1	17%	?	1%	?	346
COc1cc(=O)n2c(c1C(=O)N(C)Cc1nonc1C)CCN(Cc1cc(C)c(C)cc1C)CC2	.	.	-14%	.	.
SMILES	HCV inhibitor	LASV entry inh	FMDV inh	MARV entry inh	HCMV inh
Cc1nc2c(sc(=S)n2Cc2ccco2)c(=O)n1CC(=O)Nc1cc(F)ccc1F	13µM*	.	0%	.	9
CCC(=O)N1CCN(c2ccc(NC(=O)COc3ccccc3[N+](=O)[O-])cc2)CC1	11µM*	.	28µM*	.	-21
COc1ccc(C2=Nc3ccccc3N(C(=O)c3ccc4ncccc4c3)C2C(=O)NC(C)(C)C)cc1 (stereo not drawn)	.	.	11%	.	199
Cc1ccc(S(=O)(=O)NCC(c2cccnc2)N2CCOCC2)cc1 (stereo not drawn)	3%	.	0%	.	-79*
CCOc1cccc(CC(=O)N2CCc3c([nH]c4ccc(OC)cc34)C2c2ccc(F)cc2)c1OCC (stereo not drawn)	.	?	-13%	6%[46.1 µM]	-15
Nc1nc(C(=O)N2CCOCC2)nn1S(=O)(=O)c1ccc(Cl)cc1	-10%	16%	13%	17%	17
COc1ccc(C(=O)/C=C/c2cc(OC)c(O)c(OC)c2)c(F)c1	13µM*	13µM*	?	?	-96*
O=C(Cc1ccccc1)Nc1nc(=O)c2ccccc2s1	-4%	-7%	15%	8%	-2
CCCN(CC(=O)Nc1ccccc1C)C(=O)C1CC(=O)N(Cc2ccccc2)C1 (stereo not drawn)	-3%	-11%	16%	10%	-98*
O=C(CN(Cc1ccccc1)C(=O)CCl)c1cccc(Br)c1	?	.	?	.	-99*
Cc1sc2ncnc(N3CCC(C(=O)NNC(=O)COc4ccc(Cl)cc4)CC3)c2c1C	-21%	.	-21%	.	-7
CC1c2cc3c(cc2CCN1S(=O)(=O)c1ccccc1)OCCCO3 (stereo not drawn)	-3%	-11%[46.1 µM]	-26%	-18%[46.1 µM]	-20
C/C(=N\N1CCCCC1c1cccnc1)c1c(O)n(C2CCCCC2)c(=S)[nH]c1=O (stereo not drawn)	?	?	-29%	15µM*	-103*
Cc1ccc(-c2nc3cc(Br)cnc3nc2-c2ccc(C)cc2)cc1	13µM*	?	?	3.2µM*	-37
Cc1ccc(NC(=S)NC(=O)c2ccc(F)cc2)cc1S(=O)(=O)Nc1ccccc1Cl	?	?	6%	1.1µM*	?
Cc1ccc(S(=O)(=O)N2CCN(c3ccnc4cc(Cl)ccc34)CC2)cc1C	-8%	-2%[46.1 µM]	?	?	?
Cc1ccc(NC(=S)N(CCCN2CCOCC2)Cc2ccccn2)cc1Cl	-4%	-10%	-10%	12%	-39
Cc1cc(Nc2cccc(C(F)(F)F)c2)nc2ccc(NC(=O)c3cccc(Cl)c3)cc12	.	-27%[46.1 µM]	?	.	-104*
Cc1ccc(-n2nc3c(=O)n(CCCC(=O)NCC(C)c4ccccc4)nc(C)c3c2C)cc1 (stereo not drawn)	22µM*	.	?	.	-12
Cc1ccc(C)c(C2=NNC(=NCc3ccccc3)SC2)c1	?	?	6%	?	-66*
COc1cc(NC(=O)c2c(Cl)cnn2C)c(OC)cc1Cl	?	-5%	-4%	-21%[46.1 µM]	-60*
O=C(NCCc1nnc2n1CCN(Cc1c(F)cccc1F)CC2)c1ccco1	.	.	-20%	.	.
O=C(c1ccoc1)N1CCN(c2cc(-c3ccccc3)nc3cc(-c4ccc(Br)cc4)nn23)CC1	.	.	22µM*	.	-63*
CC(=O)N1CCN(C(=S)Nc2ccc(SC(F)F)cc2)CC1	29%	.	81%	5%[46.1 µM]	-76*
CC(=O)NC(CCCN1C(=O)c2ccccc2C1=O)c1nnn(C)n1 (stereo not drawn)	4%	-2%	0%	?	76
CCOC(=O)c1cc(S(=O)(=O)Nc2ccc(OC(F)(F)F)cc2)[nH]n1	.	-2%[46.1 µM]	31%	.	24
